We go through eight molecules from PubChem BioAssay (EPA / NIEHS).

The nature of assay [1]: BSK_4H_Eotaxin3: BioMAP Diversity Plus: 4H Assay for Eotaxin 3 Biomarker Activity (AID 2283000).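 On outcome: CCL26 protein level quantified by ELISA in parallel with SRB cytotoxicity check.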 The following applies: primary human endothelial cells (HUVEC); actives raise or lower the signal. An outline of the steps: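 ELISA quantitation of CCL26 (Eotaxin-3) protein from chemically dosed human vascular endothelial cells at 24 h; increases and decreases both scored relative to DMSO-treated baseline.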

For assay [2], the target named is human Peroxisome Proliferator-activated Receptor alpha (PPARa), PPARA (gene 5465) (UniProt Q07869). Briefly: ATG_PPARa_TRANS: Attagene TRANS-FACTORIAL HepG2 Assay for human Peroxisome Proliferator-activated Receptor alpha (PPARa) (AID 2283001; active means hit-call score of the fitted dose curve at least 0.9, where 1 is the maximum). An outline of the steps:
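HepG2 cells transiently transfected with multiplexed GAL4-UAS reporter units and chimeric NR-Gal4 constructs were dosed for 24 h. Reporter mRNA was measured by RT-PCR with fluorescent labelling and capillary electrophoresis; gain of signal fitted against DMSO.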

Read-out in assay [3]: Intercellular Adhesion Molecule 1 (ICAM1), ICAM1 (gene 3383)
Briefly: BSK_3C_ICAM1: BioMAP Diversity Plus: 3C Assay for Intercellular Adhesion Molecule 1 (ICAM1) Biomarker Activity (AID 2283003). The following applies: primary human endothelial cells (HUVEC); actives raise or lower the signal. An outline of the steps: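 Human vascular endothelial primary cells, 3C conditions, 24 h treatment. ICAM-1 by ELISA.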

Assay [4] can be described thus: BSK_3C_Proliferation: Cell Proliferation Assessment in the BioMAP Diversity Plus: 3C Assay (AID 2283006).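 On AC50: potency may reflect either rise or fall in cell number versus DMSO.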 The following applies: primary human endothelial cells (HUVEC). An outline of the steps: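 Proliferation of human vascular endothelial primary cells after 48 h dosing, quantified as SRB-stained protein at 560 nm relative to DMSO.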
For assay [5], the target named is Peroxisome proliferator-activated receptor gamma (Homo sapiens) (UniProt P37231). The experiment in a line: ATG_PPARg_TRANS: Attagene TRANS-FACTORIAL HepG2 Assay for human Peroxisome Proliferator-activated Receptor-gamma (PPARg) (AID 2283007; active means hit-call score of the fitted dose curve at least 0.9, where 1 is the maximum). An outline of the steps:
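Twenty-four hours after chemical dosing of transiently transfected HepG2 cells, isolated RNA was converted to cDNA, reporter sequences amplified and 6-FAM-labelled, then HpaI-digested and analysed by capillary electrophoresis. Signal increase against DMSO was fitted.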

Assay [6] addresses Nuclear receptor subfamily 1 group I member 2 (Homo sapiens) (UniProt O75469). The experiment in a line: ATG_PXR_TRANS: Attagene TRANS-FACTORIAL HepG2 Assay for human Pregnane X Receptor (PXR) (AID 2283008; active means hit-call score of the fitted dose curve at least 0.9, where 1 is the maximum). An outline of the steps:
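HepG2 cells transiently transfected with multiple reporter units, here a PXR-GAL4 chimera driving a GAL4-UAS reporter; 24 h compound exposure. Reporter mRNA measured by RT-PCR, FAM labelling and capillary electrophoresis; gain of signal fitted against DMSO baseline.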

Assay [7] addresses human RAR-related Orphan Receptor beta (RORb), RORB (gene 6096) (UniProt Q92753). Briefly: ATG_RORb_TRANS: Attagene TRANS-FACTORIAL HepG2 Assay for human RAR-related Orphan Receptor beta (RORb) (AID 2283010; active means hit-call score of the fitted dose curve at least 0.9, where 1 is the maximum). An outline of the steps:
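In this TRANS-format test, human HepG2 cells express chimeric NR-Gal4 fusion proteins driving GAL4-UAS reporters. After 24 h dosing, reporter transcripts are measured by fluorescent RT-PCR/capillary electrophoresis, with DMSO as negative control.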

In assay [8] the target is human RAR-related Orphan Receptor gamma (RORg), RORC (gene 6097) (UniProt P51449). Briefly: ATG_RORg_TRANS: Attagene TRANS-FACTORIAL HepG2 Assay for human RAR-related Orphan Receptor gamma (RORg) (AID 2283011; active means hit-call score of the fitted dose curve at least 0.9, where 1 is the maximum). An outline of the steps:
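Chimeric RORg-Gal4 transactivation in transfected HepG2; 24 h exposure; RT-PCR/capillary electrophoresis readout of reporter mRNA, DMSO baseline.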

Assay [9] concerns the target Retinoic acid receptor RXR-alpha (Homo sapiens) (UniProt P19793). The experiment in a line: ATG_RXRa_TRANS: Attagene TRANS-FACTORIAL HepG2 Assay for human Retinoid X Receptor alpha (RXRa) (AID 2283012; active means hit-call score of the fitted dose curve at least 0.9, where 1 is the maximum). An outline of the steps: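 Cells (HepG2) carried transiently transfected GAL4-responsive reporter units. Following a 24 h chemical incubation, reporter mRNA induction was read via RT-PCR fragment analysis; DMSO served as negative control and baseline.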

Assay [10] deals with human Retinoid X Receptor beta (RXRb), RXRB (gene 6257) (UniProt P28702). The experiment in a line: ATG_RXRb_TRANS: Attagene TRANS-FACTORIAL HepG2 Assay for human Retinoid X Receptor beta (RXRb) (AID 2283013; active means hit-call score of the fitted dose curve at least 0.9, where 1 is the maximum). An outline of the steps: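 Multiplexed TRANS reporter assay in HepG2; 24 h dosing; reporter mRNA by RT-PCR/CE fluorescence; gain-of-signal relative to DMSO.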
Read-out in assay [11]: Interleukin-1 alpha (IL1a), IL1A (gene 3552)
The experiment in a line: BSK_BE3C_IL1a: BioMAP Diversity Plus: BE3C Assay for Interleukin-1 alpha (IL1a) Biomarker Activity (AID 2283016). The following applies: primary human bronchial epithelial cells; actives raise or lower the signal. An outline of the steps:
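Cultures of primary human bronchial epithelial cells receive test chemical. After 24 h, IL-1a is quantified by ELISA, while parallel wells are fixed in TCA and SRB-stained for total protein. Changes in either direction are fitted relative to DMSO.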

Read-out in assay [12]: Monocyte Chemoattractant Protein-1 (MCP1), CCL2 (gene 6347)
The experiment in a line: BSK_3C_MCP1: BioMAP Diversity Plus: 3C Assay for Monocyte Chemoattractant Protein-1 (MCP1) Biomarker Activity (AID 2283017). The following applies: primary human endothelial cells (HUVEC); actives raise or lower the signal. An outline of the steps:
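Using human vascular primary endothelium, researchers measured MCP-1 by ELISA 24 h after treatment, with DMSO serving as negative control for bidirectional fitting.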

Read-out in assay [13]: Monocyte Chemoattractant Protein-1 (MCP1), CCL2 (gene 6347)
The experiment in a line: BSK_4H_MCP1: BioMAP Diversity Plus: 4H Assay for Monocyte Chemoattractant Protein-1 (MCP1) Biomarker Activity (AID 2283018). The following applies: primary human endothelial cells (HUVEC); actives raise or lower the signal. An outline of the steps:
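Readout: MCP-1 ELISA on compound-treated HUVEC, sampled 24 h post-dosing. Baseline and negative control DMSO; bidirectional fit. Overt toxicity checked alongside by sulforhodamine B protein staining at time of biomarker measurement.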

Read-out in assay [14]: Human Leukocyte Antigen - DR isotype (HLADR), HLA-DRA (gene 3122)
Briefly: BSK_3C_HLADR: BioMAP Diversity Plus: 3C Assay for Human Leukocyte Antigen - DR isotype (HLADR) Biomarker Activity (AID 2283019).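 On outcome: ELISA of cell-surface HLA-DR on HUVEC 24 h after dosing.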 The following applies: primary human endothelial cells (HUVEC); actives raise or lower the signal. An outline of the steps: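 Compound added to primary HUVEC cultures, 24 h incubation, then HLA-DR determined by ELISA; endpoint derived by bidirectional fitting relative to DMSO negative control.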

Read-out in assay [15]: Interleukin-8 (IL8), CXCL8 (gene 3576)
Briefly: BSK_3C_IL8: BioMAP Diversity Plus: 3C Assay for Interleukin-8 (IL8) Biomarker Activity (AID 2283020). The following applies: primary human endothelial cells (HUVEC); actives raise or lower the signal. An outline of the steps: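 Human vascular endothelial cells (umbilical vein) in the 3C system; IL-8 level detected by ELISA at 24 h post-dose, with DMSO as baseline.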

The target of assay [16] is human Peroxisome Proliferator-activated Receptor delta (PPARd), PPARD (gene 5467) (UniProt Q03181). Briefly: ATG_PPARd_TRANS: Attagene TRANS-FACTORIAL HepG2 Assay for human Peroxisome Proliferator-activated Receptor delta (PPARd) (AID 2283002; active means hit-call score of the fitted dose curve at least 0.9, where 1 is the maximum). An outline of the steps: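 HepG2 cells transiently transfected with multiplexed GAL4-UAS reporter units and exogenous chimeric NR-Gal4 proteins; 24 h compound exposure. Reporter mRNA measured by RT-PCR, 6-FAM labelling, HpaI digestion and capillary electrophoresis; gain of signal versus DMSO.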

For assay [17], the target named is human Thyroid Receptor alpha (THRa1), THRA (gene 7067) (UniProt P10827). Briefly: ATG_THRa1_TRANS: Attagene TRANS-FACTORIAL HepG2 Assay for human Thyroid Receptor alpha (THRa1) (AID 2283014; active means hit-call score of the fitted dose curve at least 0.9, where 1 is the maximum). An outline of the steps:
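Measured here is mRNA from a GAL4-UAS reporter in transfected HepG2 cells carrying a Gal4-fused receptor, 24 h post-dose. DMSO served as negative control and baseline.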

Assay [18] concerns the target Retinoic acid receptor alpha (Homo sapiens) (UniProt P10276). The experiment in a line: ATG_RARa_TRANS: Attagene TRANS-FACTORIAL HepG2 Assay for human Retinoic Acid Receptor alpha (RARa) (AID 2283005; active means hit-call score of the fitted dose curve at least 0.9, where 1 is the maximum). An outline of the steps: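 HepG2 cells transiently transfected with multiple reporter units expressing chimeric RARα-GAL4 fusion, with GAL4-UAS-driven reporters. After 24 h compound exposure, reporter mRNA induction quantified by RT-PCR and capillary electrophoresis with fluorescent labeling; gain-of-signal fitted relative to DMSO control.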

Assay [19] concerns the target human Retinoic Acid Receptor gamma (RARg), RARG (gene 5916) (UniProt P13631). The experiment in a line: ATG_RARg_TRANS: Attagene TRANS-FACTORIAL HepG2 Assay for human Retinoic Acid Receptor gamma (RARg) (AID 2283009; active means hit-call score of the fitted dose curve at least 0.9, where 1 is the maximum). An outline of the steps:
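HepG2, RARg-GAL4 TRANS system, 24 h exposure; reporter mRNA by RT-PCR + CE fluorescence; increase over DMSO.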

Several values for one entry are separate records, joined by “and”; a condition that tells them apart may be missing. Equal entries are not always repeated. Records with an inconclusive call do not appear. A structure can be active in one record and inactive in another. Activity calls are given as the source filed them. How the source made its calls, unless noted: active means hit-call score of the fitted dose curve at least 0.9, where 1 is the maximum; inactive means score below 0.9.

Chain of human Peroxisome Proliferator-activated Receptor alpha (PPARa), PPARA (gene 5465) (Q07869 whole entry, looked up, the tested form may be a part): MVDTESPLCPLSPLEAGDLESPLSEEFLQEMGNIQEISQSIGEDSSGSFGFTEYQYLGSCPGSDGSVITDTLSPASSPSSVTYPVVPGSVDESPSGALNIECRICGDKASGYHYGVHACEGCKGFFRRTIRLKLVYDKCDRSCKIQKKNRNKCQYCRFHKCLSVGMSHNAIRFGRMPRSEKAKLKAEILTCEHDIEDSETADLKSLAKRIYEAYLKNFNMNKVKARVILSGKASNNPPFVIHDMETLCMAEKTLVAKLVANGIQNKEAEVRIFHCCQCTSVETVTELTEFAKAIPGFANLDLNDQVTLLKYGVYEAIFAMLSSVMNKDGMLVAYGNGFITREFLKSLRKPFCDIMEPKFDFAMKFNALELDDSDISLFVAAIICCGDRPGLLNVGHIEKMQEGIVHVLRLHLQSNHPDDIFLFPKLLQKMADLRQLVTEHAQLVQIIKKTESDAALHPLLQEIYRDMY
Chain of human RAR-related Orphan Receptor gamma (RORg), RORC (gene 6097) (P51449 whole entry, looked up, the tested form may be a part): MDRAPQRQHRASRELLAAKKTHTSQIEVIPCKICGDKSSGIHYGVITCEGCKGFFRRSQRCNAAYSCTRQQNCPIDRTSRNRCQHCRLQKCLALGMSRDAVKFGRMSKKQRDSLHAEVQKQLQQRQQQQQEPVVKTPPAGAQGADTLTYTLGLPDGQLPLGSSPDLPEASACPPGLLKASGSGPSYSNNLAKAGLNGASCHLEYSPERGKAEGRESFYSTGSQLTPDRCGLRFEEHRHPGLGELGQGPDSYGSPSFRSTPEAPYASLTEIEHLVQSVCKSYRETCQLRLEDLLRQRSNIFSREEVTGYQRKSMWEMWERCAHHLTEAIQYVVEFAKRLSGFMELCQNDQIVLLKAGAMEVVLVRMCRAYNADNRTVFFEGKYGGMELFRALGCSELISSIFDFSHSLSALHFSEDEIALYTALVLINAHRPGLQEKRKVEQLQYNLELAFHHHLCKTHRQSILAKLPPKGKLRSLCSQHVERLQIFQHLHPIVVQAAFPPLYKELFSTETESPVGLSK
Chain of human RAR-related Orphan Receptor beta (RORb), RORB (gene 6096) (Q92753 whole entry, looked up, the tested form may be a part): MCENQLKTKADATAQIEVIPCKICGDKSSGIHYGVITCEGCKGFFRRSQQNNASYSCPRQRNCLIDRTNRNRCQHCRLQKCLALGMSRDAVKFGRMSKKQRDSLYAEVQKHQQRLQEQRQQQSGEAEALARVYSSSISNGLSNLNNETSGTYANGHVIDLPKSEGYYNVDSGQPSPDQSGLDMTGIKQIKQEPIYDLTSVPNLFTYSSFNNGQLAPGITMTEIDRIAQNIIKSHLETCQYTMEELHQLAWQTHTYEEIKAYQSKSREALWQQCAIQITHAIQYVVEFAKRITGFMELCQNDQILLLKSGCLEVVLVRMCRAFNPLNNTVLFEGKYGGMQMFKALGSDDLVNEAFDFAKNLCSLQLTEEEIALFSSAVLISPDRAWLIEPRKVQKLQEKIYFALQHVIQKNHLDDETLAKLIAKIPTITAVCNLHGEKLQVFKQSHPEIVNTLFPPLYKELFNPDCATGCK
Chain of Retinoic acid receptor RXR-alpha (Homo sapiens) (P19793 whole entry, looked up, the tested form may be a part): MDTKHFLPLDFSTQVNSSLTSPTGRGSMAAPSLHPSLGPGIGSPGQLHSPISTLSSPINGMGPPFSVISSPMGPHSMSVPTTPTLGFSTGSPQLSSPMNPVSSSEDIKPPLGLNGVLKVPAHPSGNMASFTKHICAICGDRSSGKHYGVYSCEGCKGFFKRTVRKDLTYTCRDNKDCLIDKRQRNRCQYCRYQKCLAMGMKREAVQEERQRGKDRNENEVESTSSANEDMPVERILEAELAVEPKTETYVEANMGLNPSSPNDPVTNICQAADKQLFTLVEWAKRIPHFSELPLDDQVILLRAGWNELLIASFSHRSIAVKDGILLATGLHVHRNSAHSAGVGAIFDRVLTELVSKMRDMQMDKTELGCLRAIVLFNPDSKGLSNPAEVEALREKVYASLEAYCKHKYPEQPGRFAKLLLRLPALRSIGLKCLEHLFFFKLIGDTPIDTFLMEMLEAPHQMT
Chain of human Retinoid X Receptor beta (RXRb), RXRB (gene 6257) (P28702 whole entry, looked up): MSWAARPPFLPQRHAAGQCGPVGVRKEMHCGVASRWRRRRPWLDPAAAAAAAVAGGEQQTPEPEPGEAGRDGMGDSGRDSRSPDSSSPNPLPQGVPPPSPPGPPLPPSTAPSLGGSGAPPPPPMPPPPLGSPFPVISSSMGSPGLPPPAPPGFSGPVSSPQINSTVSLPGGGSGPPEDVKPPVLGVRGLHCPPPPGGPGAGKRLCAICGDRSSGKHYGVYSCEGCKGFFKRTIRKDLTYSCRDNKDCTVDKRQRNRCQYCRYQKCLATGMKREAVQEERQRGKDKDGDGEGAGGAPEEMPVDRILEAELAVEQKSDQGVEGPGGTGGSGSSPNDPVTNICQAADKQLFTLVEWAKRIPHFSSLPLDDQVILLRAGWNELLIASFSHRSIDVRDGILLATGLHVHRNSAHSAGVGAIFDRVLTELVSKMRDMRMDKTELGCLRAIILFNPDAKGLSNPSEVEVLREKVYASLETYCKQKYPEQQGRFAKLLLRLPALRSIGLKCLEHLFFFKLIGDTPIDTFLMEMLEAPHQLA
Chain of human Peroxisome Proliferator-activated Receptor delta (PPARd), PPARD (gene 5467) (Q03181 whole entry, looked up, the tested form may be a part): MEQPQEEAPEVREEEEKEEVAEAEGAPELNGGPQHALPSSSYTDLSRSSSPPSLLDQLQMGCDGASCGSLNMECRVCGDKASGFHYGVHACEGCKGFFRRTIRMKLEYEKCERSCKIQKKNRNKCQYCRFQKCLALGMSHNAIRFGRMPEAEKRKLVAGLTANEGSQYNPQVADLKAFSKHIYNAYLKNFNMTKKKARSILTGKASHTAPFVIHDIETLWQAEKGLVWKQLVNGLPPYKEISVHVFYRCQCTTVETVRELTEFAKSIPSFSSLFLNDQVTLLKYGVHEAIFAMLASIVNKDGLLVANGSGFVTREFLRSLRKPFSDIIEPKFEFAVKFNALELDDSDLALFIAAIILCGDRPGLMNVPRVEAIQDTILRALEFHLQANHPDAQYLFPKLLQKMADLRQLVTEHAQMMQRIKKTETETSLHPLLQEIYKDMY
Chain of Nuclear receptor subfamily 1 group I member 2 (Homo sapiens) (O75469 whole entry, looked up, the tested form may be a part): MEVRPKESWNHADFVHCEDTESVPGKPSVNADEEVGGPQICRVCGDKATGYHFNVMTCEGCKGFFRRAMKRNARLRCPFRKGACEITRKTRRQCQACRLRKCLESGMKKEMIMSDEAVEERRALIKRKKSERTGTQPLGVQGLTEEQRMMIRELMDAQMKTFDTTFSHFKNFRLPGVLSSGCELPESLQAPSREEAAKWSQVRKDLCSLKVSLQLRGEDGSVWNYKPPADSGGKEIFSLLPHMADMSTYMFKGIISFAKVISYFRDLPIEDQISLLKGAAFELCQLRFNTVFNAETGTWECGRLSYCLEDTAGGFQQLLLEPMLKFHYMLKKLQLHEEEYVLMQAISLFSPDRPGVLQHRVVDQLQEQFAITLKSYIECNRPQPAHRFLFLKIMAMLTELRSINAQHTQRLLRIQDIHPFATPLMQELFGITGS
Chain of human Thyroid Receptor alpha (THRa1), THRA (gene 7067) (P10827 whole entry, looked up, the tested form may be a part): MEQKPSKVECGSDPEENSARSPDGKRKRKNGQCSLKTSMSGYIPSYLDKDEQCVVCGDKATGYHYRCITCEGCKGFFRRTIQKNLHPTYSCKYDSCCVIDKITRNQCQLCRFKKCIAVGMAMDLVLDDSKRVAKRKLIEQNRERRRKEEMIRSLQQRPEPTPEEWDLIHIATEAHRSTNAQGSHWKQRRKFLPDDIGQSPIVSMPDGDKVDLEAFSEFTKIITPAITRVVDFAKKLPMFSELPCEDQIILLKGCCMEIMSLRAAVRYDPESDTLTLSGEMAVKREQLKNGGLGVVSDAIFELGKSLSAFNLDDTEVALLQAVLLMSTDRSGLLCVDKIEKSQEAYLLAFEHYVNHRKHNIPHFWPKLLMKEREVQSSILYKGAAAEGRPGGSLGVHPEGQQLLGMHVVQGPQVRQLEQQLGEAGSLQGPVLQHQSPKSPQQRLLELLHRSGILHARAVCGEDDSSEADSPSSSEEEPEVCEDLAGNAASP
Chain of Retinoic acid receptor alpha (Homo sapiens) (P10276 whole entry, looked up, the tested form may be a part): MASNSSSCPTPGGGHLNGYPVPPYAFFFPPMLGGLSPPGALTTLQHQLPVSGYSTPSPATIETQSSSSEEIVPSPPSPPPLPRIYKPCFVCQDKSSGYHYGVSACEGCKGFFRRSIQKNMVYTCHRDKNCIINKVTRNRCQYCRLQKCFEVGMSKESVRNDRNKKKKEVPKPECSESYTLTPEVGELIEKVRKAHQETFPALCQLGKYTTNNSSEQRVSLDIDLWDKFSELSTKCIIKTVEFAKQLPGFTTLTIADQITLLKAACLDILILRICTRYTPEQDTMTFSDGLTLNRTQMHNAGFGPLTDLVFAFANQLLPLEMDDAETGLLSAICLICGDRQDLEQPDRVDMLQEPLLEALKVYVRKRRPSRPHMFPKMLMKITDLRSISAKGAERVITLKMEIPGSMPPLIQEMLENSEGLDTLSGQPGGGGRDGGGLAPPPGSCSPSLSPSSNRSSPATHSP
Chain of Peroxisome proliferator-activated receptor gamma (Homo sapiens) (P37231 whole entry, looked up): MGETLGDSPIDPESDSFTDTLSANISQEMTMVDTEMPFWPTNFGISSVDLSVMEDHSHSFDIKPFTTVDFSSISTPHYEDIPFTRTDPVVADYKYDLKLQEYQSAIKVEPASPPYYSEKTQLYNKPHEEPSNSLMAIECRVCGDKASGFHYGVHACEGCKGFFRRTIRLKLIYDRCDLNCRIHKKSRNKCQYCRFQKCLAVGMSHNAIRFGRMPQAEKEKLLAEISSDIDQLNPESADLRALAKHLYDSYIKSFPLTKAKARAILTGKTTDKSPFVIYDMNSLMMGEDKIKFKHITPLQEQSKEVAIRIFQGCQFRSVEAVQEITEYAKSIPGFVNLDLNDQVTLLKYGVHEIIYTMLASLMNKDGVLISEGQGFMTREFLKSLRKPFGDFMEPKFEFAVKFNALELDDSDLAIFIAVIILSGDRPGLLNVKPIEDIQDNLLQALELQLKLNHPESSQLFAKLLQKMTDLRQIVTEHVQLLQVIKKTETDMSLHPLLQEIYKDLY

For `CC(=O)OC(C)(C)C1CC=C(C)CC1` (centres undefined), the half-maximal activity concentration (AC50) in assay [1] was 33.3 µM (active); in assay [4] it was 28.4 µM (active); in [6], 33.8 µM (active); in [12], 31.3 µM (active); in [13], 29.8 µM (active); in [14], 31.3 µM (active). Further, the outcome in [2], in assay [3], in assay [5], in assay [7], in assay [8] and in [9] was inactive. Moreover, the molecule was called inactive in assay [10], in assay [11] and in assay [15].
As to `c1ccc2c(c1)-c1ccc3ccc4cccc5cc-2c1c3c45`, the results for the concentration at half-maximal activity (AC50) in assay [1] and in assay [14] were 0.981 µM (active) and 0.621 µM (active), respectively. The molecule was classed as inactive in assay [2], in assay [16], in assay [3], in [4], in [5] and in assay [6]. Further, the result in assay [7], in assay [8], in assay [10], in [17], in assay [11] and in assay [12] was inactive. For the same molecule, the result in assay [13] and in [15] was inactive.
Take `CC(=O)c1ccc(C)cc1`: the outcome in [1], in assay [2], in [3], in assay [4], in [10] and in assay [11] was inactive. The outcome in [12], in [13], in assay [14] and in assay [15] was inactive.
For `CCCCCCCCCCCCS`, the AC50 was 28 µM (active) in assay [1]; 29.8 µM (active) in assay [3]; 14.4 µM (active) in [4]; 29.5 µM (active) in assay [12]; 23.8 µM (active) in assay [13]; 20 µM (active) in [14]. Besides, the AC50 in assay [15] is 20 µM (active). The result in assay [2], in [5], in [6], in [7], in assay [8] and in assay [9] was inactive. For the same molecule, the molecule was classed as inactive in assay [10] and in assay [11].
As for `COC(=O)c1ccc(C(=O)OC)cc1`, the outcome in [1], in [2], in assay [3], in assay [18], in assay [4] and in assay [6] was inactive. Also, the molecule was classed as inactive in assay [8], in assay [9], in assay [10], in [17], in [11] and in assay [12]. Moreover, the outcome in assay [13], in assay [14] and in [15] was inactive.
For the molecule `C#C[C@]1(O)CC[C@H]2[C@@H]3CCc4cc(O)ccc4[C@H]3CC[C@@]21C`, the result in [1], in [16], in [3], in assay [18], in assay [5] and in assay [6] was inactive. Besides, the molecule was classed as inactive in assay [19], in assay [7], in assay [8], in assay [9], in assay [10] and in assay [17]. In addition, the outcome in [11] and in [13] was inactive. The AC50 was 4.5 µM (active) in assay [4]; 2.7 µM (active) and 4.39 µM (active) and 6.57 µM (active) in [6]; 7.15 µM (active) in [12]; 6.67 µM (active) in assay [14]; 5.33 µM (active) in [15].
For the molecule `c1ccc(OCCOc2ccccc2)cc1`, the outcome in [1], in assay [16], in [3], in assay [4], in assay [6] and in assay [7] was inactive. The call in assay [9], in assay [17], in assay [11], in assay [12], in assay [13] and in assay [14] was inactive. Further, the outcome in [15] was inactive.
Regarding `C=C(C)C(N)=O`, the outcome in assay [1], in assay [3], in [18], in [4], in assay [7] and in [17] was inactive. In addition, the result in [11], in assay [12], in assay [13], in assay [14] and in [15] was inactive.

What is called AC50 is the concentration at which the activity in the assay is half-maximal.
